Test [1] can be described thus: hESC survival regulators, cell-based (AID 493140; call rule not given here;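 also: cells exposed to compounds for four days before counting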). The following applies: human embryonic stem cell survival screen; stronger effect = higher value.
Test [2] relates to Hepatitis C virus NS3 helicase. The test can be described thus: HCV NS3 helicase inhibitors, primary screen, biochemical, fluorescence polarization, LOPAC1280 library (AID 687035; in the data active = inhibition above about 37%). The following applies: Purified HCV NS3 helicase, Cy5-dT15 ssDNA binding fluorescence polarization; stronger effect = higher value; concentration not given here.
Test [3] in a line: Cy5 fluorescence quenching or enhancement artefacts, artefact control for HCV NS3 helicase inhibitor project, biochemical, LOPAC1280 (AID 687037; call rule not given here). The following applies: Cy5-DNA-NS3h complex fluorescence interference counterscreen.
Test [4] is described as follows: LFS_MB_1R medulloblastoma cell growth inhibition, synergistic combos for chromothripsis tumors, cisplatin or BGB combos (AID 1671452).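 Also: cells exposed for 96 hours before readout.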 Conditions: LFS_MB_1R medulloblastoma cells, stronger effect = higher value.
A short description of test [5]: HTB85 osteosarcoma cell growth inhibition, synergistic combos for chromothripsis tumors, BGB or cisplatin IC20 combos (AID 1671453).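 Also: cells exposed for 96 hours before readout; 0% = vehicle DMSO and 100% = high DMSO killing control.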 The following applies: HTB85 osteosarcoma cells, drug combinations, stronger effect = higher value.
Test [6] in a line: CRL2098 osteosarcoma cell growth inhibition, synergistic combos for chromothripsis tumors, BGB or cisplatin IC20 combos (AID 1671454).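 Also: cells exposed for 96 h before readout; 0% = vehicle DMSO and 100% = killing by high DMSO.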 Conditions: CRL2098 osteosarcoma cells, drug combinations, stronger effect = higher value.
Test [7] is described as follows: HD-MB03 medulloblastoma cell growth inhibition, synergistic combos for chromothripsis tumors, BGB or cisplatin IC20 combos (AID 1671455; in the data active = inhibition above about 83%;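 also: 0% = vehicle DMSO and 100% = high DMSO as cytotoxic control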). Conditions: HD-MB03 medulloblastoma cells, stronger effect = higher value.
Test [8] in a line: UWB1.289 ovarian carcinoma cell growth inhibition, synergistic combos for chromothripsis tumors, BGB or cisplatin combos (AID 1671456).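 Also: cells exposed to compound for four days; 0% = vehicle DMSO and 100% = killing by high DMSO.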 The following applies: UWB1.289 ovarian carcinoma cells, stronger effect = higher value.
The nature of test [9]: LFS_MB_2R medulloblastoma cell growth inhibition, synergistic combos for chromothripsis tumors, cisplatin combos (AID 1671457).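 Also: cells exposed to compound for four days before readout.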 Conditions: LFS_MB_2R medulloblastoma cells, stronger effect = higher value.
Test [10] in a line: MDA-MB-436 breast carcinoma cell growth inhibition, synergistic combos for chromothripsis tumors, BGB or cisplatin combos (AID 1671458; call rule not given here;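 also: cells exposed for 96 hours; 0% = vehicle DMSO and 100% = killing by high DMSO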). Conditions: MDA-MB-436 breast carcinoma growth inhibition, drug combinations, stronger effect = higher value.
The nature of test [11]: UWB1.289_BRCA1 ovarian cancer growth, cell-based, BGB or cisplatin combinations (AID 1671459). Conditions: UWB1.289 BRCA1 ovarian carcinoma, drug combinations, stronger effect = higher value.
Test [12] in a line: human astrocyte viability loss, single and combined drugs, cytotoxicity control for chromothriptic childhood tumor combination screen, cell-based, BGB or cisplatin IC20 combos (AID 1671460).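 Also: cells exposed to compounds for 96 hours before viability readout; 0% = vehicle and 100% = killing control.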 Conditions: Human astrocytes, drug combinations, stronger effect = higher value.
Test [13] is described as follows: growth inhibition of BT084 medulloblastoma cells, cell-based, ICGC_MB145, cisplatin and BGB IC40 combos (AID 1671461).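 Also: cells exposed to drugs for 96 hours; 0% = vehicle DMSO and 100% = high DMSO full killing control.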 The following applies: drug combinations, stronger effect = higher value.
The nature of test [14]: growth inhibition of RCMB18 medulloblastoma cells, cell-based, cisplatin and BGB IC40 combos (AID 1671462).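 Also: cells exposed to compound for four days.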 Conditions: stronger effect = higher value.
The nature of test [15]: growth inhibition of CRL1545 osteosarcoma cells, cell-based, cisplatin and BGB IC20 combos (AID 1671464).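 Also: cells exposed to compound for 96 hours before readout; 0% = vehicle DMSO and 100% = high DMSO killing control.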 Conditions: stronger effect = higher value.
Test [16] can be described thus: kinase inhibitors against Plasmodium liver-stage infection, cell-based, known kinase inhibitor set, luminescence, hepatoma host viability (AID 624392; call rule not given here;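 also: infected cells incubated roughly two days before readout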). Conditions: Plasmodium liver stage in hepatoma cells, luciferase luminescence, concentration not given here; liver cell % of control: measured here: host liver cell viability; parasite % of control: stronger effect = lower value.

The nature of test [17]: phospholipid biosynthesis inhibitors in animal cells, primary screen, cell-based, LOPAC library, screen 4 (AID 1347384; call rule not given here). The following applies: phospholipid biosynthesis inhibition screen, at 10 µM.
[18] abbreviates: measured here: combination with BGB IC40, at 0.05 µM.
Where [19] appears, read: measured here: combination with cisplatin, at 0.5 µM.
[20] abbreviates: measured here: combination with cisplatin, at 5 µM.
[21] abbreviates: measured here: with BGB IC20, at 0.5 µM.
Where [22] appears, read: measured here: with BGB IC20, at 5 µM.
The mark [23] stands for this setting: measured here: with cisplatin IC20, at 0.5 µM.
Where [24] appears, read: measured here: with cisplatin IC20, at 5 µM.
The mark [25] stands for this setting: measured here: combination with BGB at IC20, at 0.5 µM.
Setting [26] is: measured here: combination with cisplatin at IC20, at 0.5 µM.
[27] abbreviates: measured here: combo with BGB at IC20, at 0.5 µM.
The mark [28] stands for this setting: measured here: combo with cisplatin at IC20, at 0.5 µM.
Where [29] appears, read: measured here: inhibition with BGB combination, at 0.05 µM.
[30] abbreviates: measured here: inhibition with cisplatin combination, at 0.05 µM.
The mark [31] stands for this setting: measured here: BGB combination, at 0.5 µM.
Where [32] appears, read: measured here: BGB combination, at 5 µM.
Where [33] appears, read: measured here: cisplatin combination, at 0.5 µM.
Where [34] appears, read: measured here: cisplatin combination, at 5 µM.
[35] abbreviates: BGB combination, concentration series, at 5 µM.
The mark [36] stands for this setting: cisplatin combination, concentration series, at 5 µM.
[37] abbreviates: measured here: combo with BGB IC20, at 0.5 µM.
Where [38] appears, read: measured here: combo with cisplatin IC20, at 0.5 µM.
Setting [39] is: cisplatin combination, at 0.5 µM.
Where [40] appears, read: measured here: BGB IC40 combination 0.05 uM, at 0.05 µM.
[41] abbreviates: measured here: BGB IC40 combination, at 0.05 µM.
The mark [42] stands for this setting: measured here: with BGB IC20 combination, at 0.5 µM.
[43] abbreviates: measured here: with cisplatin IC20 combination, at 0.5 µM.

Molecules are shown by their SMILES. Activity calls are given as the source filed them. Rule as the data show it, unless noted: active = inhibition above about 80%; inactive = the rest.

The source of these data is PubChem BioAssay.

`C=CC(=O)c1ccc2ccccc2c1`: the survival in test [1] was 46.4 (inactive).

With `C#CCN1C(C)=C(C(=O)OC)C(c2cccc([N+](=O)[O-])c2)C(C(=O)OCC)=C1C` (configuration not stated), the inhibition in test [2] is 1% (inactive). Also, the fluorescence ratio (interference) in test [3] is 0.9 (inactive).

Consider `Cc1nc2sccn2c(=O)c1CCN1CCC(=C(c2ccccc2)c2ccc(F)cc2)CC1`, for which, in test [2], the inhibition is -1% (inactive). In addition, in test [3], the fluorescence ratio (interference) is 1 (inactive).

For `O=c1cc(N2CCOCC2)oc2c1ccc1ccccc12`, the inhibition in test [4] (at 0.5 µM) is -3.28% (inactive); in test [4] (setting [18]), -8.81%; in [4] (setting [19]), -5.09%; in test [4] (setting [20]), 16.4%; in test [5] (at 0.5 µM) it was -0.76% (inactive); in [5] (setting [21]), 5.35%. For the same compound, the inhibition in test [5] (setting [22]) was 11.2%; in test [5] (setting [23]), -3.29%; in [5] (setting [24]), 1.5%; in [5] (single agent, at 5 µM), 5%; in [6] (at 0.5 µM), -13.1% (inactive); in [6] (setting [25]), -40.8%. The inhibition in test [6] (setting [26]) was 19.4%; in [7] (at 0.5 µM), 3.57% (inactive); in test [7] (setting [27]) it was 4.4%; in test [7] (setting [28]), -1.01%; in [8] (at 0.5 µM), -1.52% (inactive); in test [8] (setting [29]), 2.55%. The inhibition is -7.12% in test [8] (setting [30]); 0.24% (inactive) in [9] (at 0.5 µM); 7.58% in [9] (setting [19]); 0.815% in test [9] (setting [20]); 2.45% (inactive) in test [10] (at 0.5 µM); 5.3% in test [10] (setting [31]). For the same compound, the inhibition in [10] (setting [32]) was -21.1%; in test [10] (setting [33]) it was -2.44%; in test [10] (setting [34]), -6.05%; in [11] (setting [35]) it was -2.5%; in test [11] (at 0.5 µM), -1.77% (inactive); in test [11] (setting [36]), 4.97%. The inhibition in test [12] (at 0.5 µM) is 1.74% (inactive); in [12] (setting [37]), -0.854%; in test [12] (setting [38]) it was 0.235%; in [13] (at 0.5 µM) it was -4.41% (inactive); in [13] (setting [39]), -0.482%; in test [13] (cisplatin combination, at 5 µM), -111%. Also, the inhibition was -19.7% in test [13] (setting [40]); 2.3% in [13] (single agent, at 5 µM); -17.7% (inactive) in [14] (at 0.5 µM); 21.8% in [14] (cisplatin combo, at 5 µM); -2.3% in test [14] (setting [41]); -18.7% in test [14] (setting [19]). Besides, the inhibition is 1.08% in [14] (single agent, at 5 µM); 11.6% (inactive) in test [15] (at 0.5 µM); -23.5% in test [15] (setting [42]); 28% in test [15] (setting [43]); -4.12% in test [15] (single agent, at 0.05 µM); -7.26% in test [15] (single agent, at 5 µM).

On to `COc1cc(C=O)c([N+](=O)[O-])cc1OC`, for which the inhibition in test [4] (at 0.5 µM) was -20.1% (inactive); in [4] (setting [18]) it was -4.39%; in test [4] (setting [19]) it was -40%; in test [4] (setting [20]) it was -37.8%; in [5] (at 0.5 µM), -19.8% (inactive); in test [5] (setting [21]), -22.3%. Besides, the inhibition is -12.5% in test [5] (setting [22]); -24.3% in test [5] (setting [23]); -32.4% in test [5] (setting [24]); -9.78% in test [5] (single agent, at 5 µM); -33.8% (inactive) in test [6] (at 0.5 µM); -36.3% in test [6] (setting [25]). In addition, the inhibition was -11% in test [6] (setting [26]); -11.8% (inactive) in test [7] (at 0.5 µM); -17.8% in test [7] (setting [27]); -8.28% in [7] (setting [28]); -8.53% (inactive) in [8] (at 0.5 µM); 3.53% in test [8] (setting [29]). Further, the inhibition in [8] (setting [30]) is -7.7%; in test [9] (at 0.5 µM), -7.6% (inactive); in test [9] (setting [19]) it was -4.15%; in test [9] (setting [20]), 0.394%; in test [10] (at 0.5 µM) it was -6.2% (inactive); in test [10] (setting [31]), -13%. Moreover, the inhibition in test [10] (setting [32]) was -6.36%; in test [10] (setting [33]), 1.75%; in test [10] (setting [34]), 6.49%; in test [11] (setting [35]), 0.582%; in test [11] (at 0.5 µM) it was -4.66% (inactive); in [11] (setting [36]) it was -5.09%. In addition, the inhibition was -7.65% (inactive) in [12] (at 0.5 µM); -3.78% in [12] (setting [37]); -9.79% in [12] (setting [38]); 1.74% (inactive) in [13] (at 0.5 µM); 3.64% in test [13] (setting [39]); -6.4% in test [13] (cisplatin combination, at 5 µM). In addition, the inhibition in test [13] (setting [40]) is 80.8%; in [13] (single agent, at 5 µM) it was 1.94%; in test [14] (at 0.5 µM), -0.87% (inactive); in [14] (cisplatin combo, at 5 µM) it was -1.64%; in test [14] (setting [41]) it was 1.84%; in test [14] (setting [19]), 9.53%. For the same compound, the inhibition in test [14] (single agent, at 5 µM) was -21.6%; in [15] (at 0.5 µM), -4.03% (inactive); in test [15] (setting [42]) it was -16.1%; in test [15] (setting [43]), 2%; in test [15] (single agent, at 0.05 µM), -14.2%; in test [15] (single agent, at 5 µM), -34.2%.

For the compound `NS(=O)(=O)c1cccc2c1c([N+](=O)[O-])cc1nc(O)c(O)nc12`, the inhibition in [2] was -6% (inactive). For the same compound, the fluorescence ratio (interference) in test [3] was 1 (inactive).

Regarding `N#C/C(=C\c1ccc(O)c(O)c1)C(N)=O`, the survival in test [1] is 73 (inactive).

As to `COC(=O)/C=C/c1cc(O)ccc1O`, in test [1], the survival is 85.3 (inactive).

As for `N#C/C(=C\c1ccc(O)c(O)c1)C(=O)NCCCc1ccccc1`, in test [2], the inhibition was -2% (inactive). Besides, the fluorescence ratio (interference) in [3] is 1 (inactive).

On to `CCOC(=O)C12CC1/C(=N\O)c1ccccc1O2` (configuration not stated), for which, in test [2], the inhibition is 0% (inactive). For the same compound, the fluorescence ratio (interference) in test [3] is 1 (inactive).

Turning to `COc1ccc(OC)c2c(=S)c3ccccc3[nH]c12`, in [16], the liver cell % of control came out at 97.2% and the parasite % of control is 125% (inactive).

In the case of `CN(C)C(=O)n1nnnc1Cc1ccc(-c2ccccc2)cc1`, the inhibition in [2] is -2% (inactive). For the same compound, the fluorescence ratio (interference) in [3] was 1 (inactive).

For the compound `CS(=O)(=O)c1cccc(CNc2nc(Nc3ccc4c(c3)CCC(=O)N4)ncc2C(F)(F)F)c1`, the compound was classed as inactive in [17].

In the case of `COc1cc2nc(N3CCCN(C)CC3)nc(NC3CCN(Cc4ccccc4)CC3)c2cc1OC`, in test [2], the inhibition was 3% (inactive). Besides, the fluorescence ratio (interference) in test [3] is 1 (inactive). In [17], the outcome was inactive.

For orientation: inhibition means the drop in the measured response relative to a control, in per cent.
